Reference: the supplement of paper PMC12636033
± gives the standard deviation of the averaged measurements. The full ranking holds about 33,000 sequences; the median of “E-score (rank enrichment, -0.5 to 0.5)” is about -0.0068, and the highest 2% start at about 0.24. Shown is part of a subset that was picked to be rich in the highest values.

Each sequence was assayed on muMax20 (Max(13-93) K31hArg/K57hArg, M65Nle) (assay: PBM 8-mer E-score (E-score (rank enrichment, -0.5 to 0.5)); higher = stronger preferential binding).
Description: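 Protein binding microarray (universal PBM chip covering all 10-mers in fixed probe flanks) with chemically synthesized human Max(13-93) bHLH-LZ analogs (not full-length Max) bearing noncanonical residues (hArg, Tha, Aib, Nle at 65) and aromatic Cys staples. Read-out per 8-mer (and its reverse complement): E-score (rank-based enrichment, -0.5 to 0.5) and Z-score of median probe intensity.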

Sequence	PBM 8-mer E-score
ACGTGTAT	0.386 ± 0.031
AGGTTTAG	-0.0204 ± 0.08
ATTCTAGA	0.0758 ± 0.1
AACAAATT	0.269 ± 0.049
AACGAATC	0.023 ± 0.089
CTTTGATC	-0.09609 ± 0.0009
AAACAAAA	0.211 ± 0.061
CATGGTCG	0.0286 ± 0.039
GTACGATA	0.163 ± 0.033
CAATCACA	0.122 ± 0.095
ATAATGAC	0.122 ± 0.01
AAAACAAC	0.00369 ± 0.069
AACGTGGA	0.162 ± 0.015
AGTTATAC	0.143 ± 0.075
ATCTCAGC	-0.206 ± 0.11
AGGTGTTC	0.157 ± 0.0061
ATATAATA	0.302 ± 0.0079
ATACCAAG	0.0843 ± 0.073
CCATGGTA	0.143 ± 0.12
CGGCGCGC	0.00798 ± 0.069
CGAAGCTA	-0.176 ± 0.022
ATAACACG	0.251 ± 0.014

Sequence	PBM 8-mer E-score
ATCACGTG	0.445 ± 0.064
AGAGTTCA	-0.124 ± 0.038
GTAGAATA	0.235 ± 0.044
CTACTAAC	0.237 ± 0.013
AAAAGCAC	0.162 ± 0.061
AATCCGAC	0.0325 ± 0.024
GTAATACA	0.182 ± 0.082
GAAAAATA	0.158 ± 0.027
CTTAACAC	0.149 ± 0.092
AGGTTTCA	-0.031 ± 0.018
GTATGAGA	0.161 ± 0.072
AAAAAACG	0.241 ± 0.023
CTACTCGC	-0.176 ± 0.076
TCGAACGA	0.0488 ± 0.053
ATACACAT	0.318 ± 0.0071
GGATATTA	0.125 ± 0.09
ATAAACTA	0.276 ± 0.041
ACTGCCAG	-0.0897 ± 0.06
ATAAACAC	0.164 ± 0.11
ACCCCTCC	0.155 ± 0.011
CCAAGTGG	-0.15414 ± 2.1e-05
AGCCTCAT	0.0933 ± 0.064

Sequence	PBM 8-mer E-score
CCCACCCG	0.186 ± 0.028
AGATAGAG	-0.0243 ± 0.056
ACATGGCG	0.175 ± 0.045
GCAAGGCA	0.0264 ± 0.067
AACATGGA	0.135 ± 0.0038
AATCACGT	0.385 ± 0.046
GCGTGCTA	0.138 ± 0.033
CCTTCGAC	-0.147 ± 0.0063
AAGAACTC	-0.0481 ± 0.11
AGACGGAT	0.0634 ± 0.17
AACACGTG	0.481 ± 0.017
ACTATGCT	0.231 ± 0.07
ACATACAA	0.137 ± 0.076
AGGTGATG	-0.00343 ± 0.027
GGGTCAAC	-0.0771 ± 0.079
CATAAAAG	0.138 ± 0.11
ATCCTAGC	0.247 ± 0.0046
CCTTCGCG	-0.228 ± 0.019
AAAAGTAC	0.184 ± 0.042
ATGTCACG	0.297 ± 0.063
GCTCACCA	-0.15 ± 0.068
AAGAGCAC	0.00129 ± 0.0028

Sequence	PBM 8-mer E-score
ATCAACAG	0.116 ± 0.0076
AGCCCAAG	-0.08 ± 0.11
CAAGAAAC	0.177 ± 0.047
CGTTACAC	-0.0405 ± 0.053
ATATGGTA	0.217 ± 0.0028
CAGATATA	0.0469 ± 0.045
ATGTGTGA	0.192 ± 0.13
AGCGGCCC	-0.191 ± 0.026
ACCATGTG	0.359 ± 0.078
CCTGTACA	0.0242 ± 0.16
CGAGATCC	-0.163 ± 0.13
CAAGTGTA	0.244 ± 0.042
AAGGTTAT	-0.0312 ± 0.054
ACCTGTTC	0.0511 ± 0.016
GAACGAAA	0.0569 ± 0.079
AATACACA	0.308 ± 0.05
AATAACAA	0.271 ± 0.0084
ATTCCCGC	-0.0964 ± 0.2
ATTGACTA	-0.0128 ± 0.0061
CACGTGCA	0.451 ± 0.049
